The list is not random: actives were taken first. Their share in the collection is about 2.4%.
D2 PAM-1 = Beta-Arrestin HTS for Positive Allosteric Modulators of the Human D2 Dopamine Receptor: Potentiators | D(2) dopamine receptor (Homo sapiens), P14416 | DiscoveRx D2 beta-arrestin cells, luminescence, 90 min; 100% = 57 uM dopamine signal | potentiation, % (concentration not given with the values) | 0.23% of 360,000 active | AID 624464, 2012; in the data active means potentiation above about 50%
Target sequence (P14416 whole entry, looked up): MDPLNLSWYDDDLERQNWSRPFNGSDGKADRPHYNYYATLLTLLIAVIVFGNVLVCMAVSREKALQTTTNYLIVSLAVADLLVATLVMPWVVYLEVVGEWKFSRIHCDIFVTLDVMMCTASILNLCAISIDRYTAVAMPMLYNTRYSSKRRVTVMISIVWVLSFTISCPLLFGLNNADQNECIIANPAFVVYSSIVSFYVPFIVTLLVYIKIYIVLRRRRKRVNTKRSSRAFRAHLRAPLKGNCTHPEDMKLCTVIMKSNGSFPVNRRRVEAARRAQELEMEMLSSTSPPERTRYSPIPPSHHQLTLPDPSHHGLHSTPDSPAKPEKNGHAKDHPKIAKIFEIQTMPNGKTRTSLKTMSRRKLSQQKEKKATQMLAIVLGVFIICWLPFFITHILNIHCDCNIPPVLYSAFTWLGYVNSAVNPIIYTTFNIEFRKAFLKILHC
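PathHunter beta-arrestin assay in DiscoveRx D2 cells. Compounds were added with an EC20 of dopamine (50 nM final) for 90 min at 37 deg C. Luminescence was read 1 h after detection reagent, with 57 uM dopamine as the EC100 control.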
D2 antag = HTS Assay for Allosteric Antagonists of the Human D2 Dopamine Receptor: Primary Screen for Antagonists; HEK293 TREx D2 cells, calcium flux, dopamine EC80; inhibition, % at 10 µM; 2% of 340,000 active; AID 485344, 2010; in the data active means inhibition above about 30%; inactive means below that, where a call was filed; further: 0% is about no effect
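Calcium flux kinetic readout in an inducible HEK293 TREx D2 line plated overnight at 30 C. After 180 s compound exposure, an EC80 dopamine challenge follows with another 180 s kinetic read to detect antagonism.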
D2 ag-1 = Beta-Arrestin HTS for Positive Allosteric Modulators of the Human D2 Dopamine Receptor: Agonists; 0.084% of 360,000 active; AID 624465, 2012; D(2) dopamine receptor (Homo sapiens), P14416; DiscoveRx PathHunter D2 beta-arrestin, luminescence, 90 min; 100% = 57 uM dopamine signal; activation, % (test concentration not listed); in the data active means activation above about 40%
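DiscoveRx PathHunter D2 beta-arrestin cells (2,100/well) attached overnight, then compound-stimulated 90 min at 37 C in HBSS/10 mM HEPES/0.1% Tween-20 buffer; beta-galactosidase complementation read by luminescence after 1 h at ambient temperature. Dopamine 57 uM final (EC100) as control.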
D2 PAM-2 = HTS Assay for Positive Allosteric Modulators of the Human D2 Dopamine Receptor: Primary Screen for Potentiators. D(2) dopamine receptor (Homo sapiens), P14416. HEK293 T-REx D2, calcium flux, EC20 dopamine potentiation. potentiation, % at 10 µM. 0.34% of 340,000 active. AID 485347, 2010;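 active means potentiation over 3 SD above the plate norm, cut at about 30% in these data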; further: 0% is about no effect
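Cells plated with tetracycline inducer and held overnight at 30 C; calcium dye loaded 30–90 min at room temperature; baseline taken, compound added and read 180 s; EC20 dopamine then added and read 180 s.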
D2 ag-2 = HTS Assay for Allosteric Agonists of the Human D2 Dopamine Receptor: Primary Screen for Agonists; 0.53% of 340,000 active; HEK293 T-REx D2 cells, calcium flux agonist mode; activation, % at 2 µM; D(2) dopamine receptor (Homo sapiens), P14416; AID 485358, 2010;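 active means activation over 3 SD above normal in the single-dose calcium agonist read, cut at about 30% in these data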; further: 0% is about no effect
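Agonism is scored from calcium flux in a force-coupled, inducible HEK293 cell line expressing D2, read kinetically for 180 s after compound addition against dopamine controls.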
The depositor's hits bear a star; ? = inconclusive; . = not tested or not shown.

SMILES | D2 PAM-1 | D2 antag | D2 ag-1 | D2 PAM-2 | D2 ag-2
Brc1cccc(-c2nn(-c3ccccc3)c3c2cnc2cc4c(cc23)OCO4)c1 | . | . | . | 11 | 1
O=S(=O)(c1cccc2ccccc12)N1CCN(c2ccc(Cl)c(Cl)c2)CC1 | . | . | . | -8 | -1
Cc1cc(C)c2c(=O)cc(C(=O)NCc3ccc(S(N)(=O)=O)cc3)oc2c1 | . | . | . | 9 | -1
COc1ccc(-n2nc(C(=O)NCC(=O)NCCc3ccc(OC)c(OC)c3)c3ccccc3c2=O)cc1Cl | 23 | -21 | ? | 55* | 1
CC(=O)c1ccc(NC(=O)CSc2nc3c(=O)n(C)c(=O)n(C)c3n2C)cc1 | . | . | . | -1 | 1
Cc1cc(NC(=O)c2cccs2)ncc1NC(=O)c1cccc(F)c1 | -2 | -17 | -3 | 3 | 0
COc1ccccc1N1CCN(C(CNS(=O)(=O)c2cccs2)c2cccnc2)CC1 (stereo not given) | -16 | 7 | -3 | -9 | 6
O=C(NCc1cccs1)c1ccc(CSc2nc3ccncc3n2Cc2ccccc2F)cc1 | . | . | . | 18 | -1
CC(=O)c1cccc(NC(=O)c2sc(-n3nc(C)c(CCC(C)C)c3C)nc2C)c1 | . | . | . | -11 | 1
O=C(NC(=O)N1CCN(c2cccc(Cl)c2)CC1)c1ccc(Cl)cc1 | -29 | 57* | 6 | -17 | 4
Cc1ccccc1C(=O)NNC(=S)NC(=O)c1ccc(Cl)cc1Cl | -12 | 31* | -3 | -15 | 46*
O=C(Cc1ccccc1)NN1C(=O)/C(=C/c2ccccc2C(=O)O)SC1=S | -4 | 31* | -4 | -2 | -1
CCCc1cc(=O)[nH]c(SCC(=O)N2CCN(c3ccccc3)CC2)n1 | -20 | 38* | 0 | -4 | 0
CC(C)Oc1ccc(C(=O)N(Cc2ccc(N(C)C)cc2)Cc2ccco2)cc1 | . | . | . | -3 | -1
C[C@@H]1CCCCCCCCC(=O)OCCN(C(=O)OC(C)(C)C)[C@H](C)CCCCCCCCC(=O)OCCN1C(=O)OC(C)(C)C | -10 | . | -2 | . | .
O=C(Cn1ccc([N+](=O)[O-])n1)N1CCc2ccccc21 | 3 | 2 | 6 | -6 | 0
O=C(O)/C=C/C(=O)NCCc1ccc(Cl)cc1 | -8 | 14 | -2 | -7 | 8
CCOC(=O)c1[nH]ncc1CN1CCCC(C(=O)c2cc(Cl)ccc2OC)C1 (stereo not given) | -6 | 73* | 0 | -27 | 1
Cc1cc(C)cc(N2C(=O)C3C4C=CC(C4)C3C2=O)c1 (stereo not given) | 12 | . | 0 | 37* | .
Cc1ccc(Cl)cc1NC(=O)Cn1nnc2sc3c(c2c1=O)CCC(C(C)(C)C)C3 (stereo not given) | . | . | . | -3 | 1
O=C(OCc1nc2ccccc2s1)c1ccc(Br)s1 | 2 | 32* | -2 | 3 | 1
Cc1ccc(S(=O)(=O)N(C)C)cc1NC(=O)CCCNC(=O)c1ccc(Cl)cc1 | -20 | 41* | -2 | -43 | -1
O=C(CSc1nc2ccc(Cl)cc2[nH]1)NCCc1ccccc1 | -13 | 39* | -1 | 7 | 0
CCCCN(C(=O)COC(=O)c1ccc(C=O)cc1)c1c(N)n(CCC)c(=O)[nH]c1=O | -16 | -13 | 1 | 5 | 0
COc1cc(C(=O)Nc2ccc(S(=O)(=O)NC(C)(C)C)cc2)cc(OC)c1OC | -2 | -22 | 1 | -1 | 0
SMILES | D2 PAM-1 | D2 antag | D2 ag-1 | D2 PAM-2 | D2 ag-2
COc1ccc(CNC(=O)COC(=O)c2n[nH]c3ccccc23)cc1OC | -6 | 30* | 1 | 5 | 1
CCOc1ccccc1NC(=O)Cn1ncc2c(=O)oc3ccc(C)cc3c21 | . | . | . | 14 | 0
N/C(=N\OC(=O)c1ccc(Br)cc1)c1ccncc1 | 52* | 26 | 42* | 2 | 0
O=S(=O)(Nc1ncn[nH]1)c1ccc2ccccc2c1 | 18 | -11 | -2 | 4 | 0
CC1(C)C(=S)N(Cc2ccccc2)c2ccccc21 | 63* | 1 | 6 | -3 | -1
CCCCCCn1c(=O)c(Cc2ccccc2)c(O)c2ccccc21 | -5 | -5 | -7 | 4 | 0
Cc1ccc(C2C=C(c3ccccc3)Nc3nc(NS(=O)(=O)c4ccc(C)cc4)nn32)cc1 (stereo not given) | . | . | . | -4 | 2
COc1cccc(NC(=S)N(CCCN2CCCC(C)C2)Cc2cccs2)c1 (stereo not given) | -15 | 59* | 1 | -28 | 3
COc1ccc(CC(=O)NNC(=O)c2cc(C)oc2C)cc1OC | -33 | 32* | -6 | -4 | 1
Cc1nn(C(=O)c2ccccc2)c(C)c1S(=O)(=O)N1CCCCCC1 | . | . | . | 15 | 1
O=C(N/N=C/c1cc2c(cc1Br)OCO2)c1cc2ccccc2o1 | -54 | 80* | -3 | -25 | -1
COc1ccccc1CNC(=O)C(=O)NCC(c1cccs1)S(=O)(=O)c1ccccc1 (stereo not given) | . | . | . | 19 | -1
COc1ccc(COCC(O)CN(Cc2ccccc2)C(C)C)cc1OC (stereo not given) | -6 | 31* | 0 | -3 | 1
CC(=O)Nc1cc(-c2ccc(CO)cc2)cn2c(-c3cccc(C(F)(F)F)c3)cnc12 | -6 | . | -6 | . | .
O=C1OC(N2CCN(C(=O)C3CCCO3)CC2)c2ccccc21 (stereo not given) | 55* | -11 | 3 | -5 | 0
CCOc1ccc(N(C(=O)c2ccc(Cl)cc2)S(=O)(=O)c2ccc3c(c2)n(C)c(=O)n3C)cc1 | . | . | . | 0 | .
Cc1oc2cc(O)ccc2c(=O)c1Oc1ccccc1Br | 2 | 37* | -3 | -6 | -2
S=C(NCCc1ccccc1)N1CCn2cccc2C1c1cccnc1 (stereo not given) | -19 | 37* | -3 | -17 | 0
Cc1oc2c(c1C(=O)Nc1ccc(Cl)cc1F)C1=NCCN1C=N2 | . | . | . | 0 | 0
Cc1cc(S(=O)(=O)N2CCN=C2c2ccccc2)c(Cl)cc1Cl | 18 | -1 | -1 | -9 | 30*
COc1ccc(-c2nn(-c3ccccc3)cc2C(=O)NCCCn2ccnc2)cc1 | -24 | 30* | -1 | -24 | -1
COc1ccc(C)cc1NC(=O)C(=O)NCC(c1cccnc1)N1CCN(c2ccccc2F)CC1 (stereo not given) | . | . | . | 5 | 0
Cc1cc(C)cc(N(C(=O)c2ccco2)C(C(=O)NC2CCCC2)c2ccncc2)c1 (stereo not given) | 8 | 37* | -1 | 4 | -1
Cc1ccc(NC(=O)CN2C(=O)NC3(CCCC3)C2=O)c(Cl)c1 | -4 | -16 | -1 | 15 | -1
